Compounds with a hit are over-represented: about 8% of the library has one in this group of screens.
MCF10A rerep – A quantitative high throughput screen for small molecules that induce DNA re-replication in MCF 10a normal breast cells. MCF 10A DNA re-replication, Hoechst nuclear intensity, 48 h. Potency, µM (top dose mostly 46.1 µM), actives largely listed as activators. 350,000 compounds, 2.9% hits. AID 624296, 2012; further: nearly all actives have a fitted effect of over 50% in size
HT1080NT lethal – qHTS for induction of synthetic lethality in tumor cells producing 2HG: qHTS for the HT-1080-NT fibrosarcoma cell line. 360,000 compounds, 1.6% hits. AID 686970, 2013. Potency, µM (top dose mostly 46.1 µM), actives largely listed as cytotoxic. HT-1080-NT fibrosarcoma viability, CellTiter-Glo ATP luminescence, 48 h;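 further: NT is the 2HG producing partner of a matched IDH1 knockdown line; nearly all actives have a fitted effect of over 55% in size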
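HT-1080-NT fibrosarcoma cells (2HG-overproducing), 750 cells/well in RPMI with 5% FBS, dosed after 2 h and incubated 48 h at 37C. CellTiter-Glo luminescence normalized to DMSO and no-cell wells; concentration-response curves fitted and classed.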
HT1080 IDH1KD tx – qHTS for induction of synthetic lethality in tumor cells producing 2HG: qHTS for the HT-1080-IDH1KD cell line; 360,000 compounds, 2% hits; Potency, µM (series often up to 46.1 µM), hits mostly cytotoxic; HT-1080 IDH1 knockdown viability, ATP luminescence, 48 h; AID 686971, 2013
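CellTiter-Glo luminescence after 48 h compound exposure at 37 degrees C of IDH1-knockdown HT-1080 cells in 5% FBS RPMI. %Activity scaled between DMSO wells and cell-free media wells, with curves fitted and assigned curve classes.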
KB-3-1 tox – qHTS assay for MDR1-selective chemotherapeutics: Primary screen using the parental adenocarcinoma cell KB-3-1; KB-3-1 viability, CellTiter-Glo ATP luminescence, 72 h; Potency, µM (highest dose often 46.1 µM), hits mostly cytotoxic; 400,000 compounds, 1.4% hits; further: nearly all actives have a fitted effect of over 60% in size
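Viability of parental KB-3-1 cells, measured by CellTiter-Glo luminescence, followed a 72 h incubation at 37 °C with pinned compounds in phenol-red-free DMEM containing 10% FBS.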
KB-V1 MDR tox – qHTS assay for MDR1-selective chemotherapeutics: Primary screen using the drug-selected MDR subline cells KB-V1; KB-V1 MDR cells viability, CellTiter-Glo, 72 h; Potency, µM (titrated, usually from 46.1 µM), most hits filed as cytotoxic; 400,000 compounds, 3.4% hits; further: nearly all actives have a fitted effect of over 60% in size
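Luminescent ATP read-out (CellTiter-Glo, 10 min) measures survival of drug-selected KB-V1 MDR cells after 72 h, 37 degrees C compound exposure. Medium: phenol-red-free DMEM, 10% FBS. Values from fitted concentration-response curves.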
SW480 rereplic – A quantitative high throughput screen for small molecules that induce DNA re-replication in SW480 colon adenocarcinoma cells; SW480 DNA re-replication, Hoechst DNA content imaging, 48 h; 340,000 compounds, 1.8% hits; Potency, µM (titrated, usually from 46.1 µM), usual class: activators; further: nearly all actives have a fitted effect of over 55% in size
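250 cells/well; 23 nL cpd via pin tool; 48 hr, 37 C, 5% CO2; Hoechst 40 min; imager read of total nuclear intensity, ex 405/em 500-530 nm.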
Numbers stand for hits; n = inactive; u = inconclusive; x = not tested or not shown; [ ] = dose if it differs, or a comment. The call rests on the fitted dose curve; in most records, active means well fitted curve in the direction sought with a large enough effect; inconclusive means small, poorly fitted or top-dose-only effect, or another doubt; inactive means no such curve, though single readings can be large; an effect the other way counts as inactive or inconclusive.

SMILES | MCF10A rerep | HT1080NT lethal | HT1080 IDH1KD tx | KB-3-1 tox | KB-V1 MDR tox | SW480 rereplic
c1ccc(N2N=C(c3cccs3)CC2c2ccco2)cc1 (stereo not given) | 8.2µM | n | n | n | n | 8.2µM
O=C(c1ccc(-c2nc3ccccc3s2)s1)N1CCOCC1 | u | 8.2µM | u | u | u | n
Cc1nn(CC#N)c(=O)n1-c1cccc(F)c1 | n | n | n | n | n | n[9.22 µM]
CCCC(CC)Sc1nc2c([nH]1)c(=S)n(C)c(=O)n2C (stereo not given) | u | n | n | u | 3.7µM | u
CCOc1ccc2ccccc2c1/C=N/NC(=O)CNC(=O)C(c1ccccc1)c1ccccc1 | n | n | u | n | n | n
CCc1cc(=O)oc2c(CN3CCCC3)c(O)c(Cl)cc12 | u | n | n | n | n | n
CN1CCN(c2ccnc(N(C)CCCCCCN)n2)CC1 | x | x | x | u | n | x
COc1ccc([C@H]2CC(=O)C=C(c3ccc(NC(C)=O)cc3)C2)cc1OC | n | n | n | n | n | n
CC1CCCN(C(=O)Cn2c(-c3nonc3N)nc3ccccc32)C1 (stereo not given) | n | n | n | n | 7.3µM | n
CCOC(=O)c1cnc2c(C)c(Cl)ccc2c1Nc1ccc(C)cc1C | x | x | x | n | n | x
CCOC(=O)c1[nH]c(C)c(/C(O)=C2\C(=O)C(=O)N(CCN3CCOCC3)C2c2cccs2)c1C (stereo not given) | u | u | u | 20µM | u | u
NC(=O)c1c(-c2ccc(Cl)cc2Cl)csc1NC(=O)Cc1ccccc1 | 23µM | u | u | u | u | n
C/C(=N/NC(=O)c1ccc(Br)o1)C(C)C | n | n | n | n | n | 0.52µM
C=CC[n+]1c(-c2ccccc2)csc1NC(C)(C)C | n | n | n | n | n | n
COc1ccc(C)cc1N1C(=N)/C(=C2/Nc3ccccc3S2)C(c2ccccc2)C1=O (stereo not given) | 23.1µM | n | n | u | 20.6µM | u
CN(CC(=O)Nc1ccc(Cl)c(C(F)(F)F)c1)C(=O)Cc1n[nH]c(=O)c2ccccc12 | n | n | n | u | n | n
CCc1nc2n[nH]c(N)c2c2c1CCCC2 | n | n | n | n | n | n
CC(=O)Nc1cccc(-n2cc3c(c2-c2ccccc2Cl)c(=O)n(C)c(=O)n3C)c1 | x | x | x | n | n | x
CCn1c(C)c(P(c2ccccc2)c2ccccc2)[n+]2ccccc12 | n | n | n | 9.2µM | n | n
Cc1c(Cl)c([N+](=O)[O-])nn1CCCC(=O)Nc1cccc(Cl)c1 | n | n | n | u | 18.4µM | n
O=C(N/N=C/c1ccccc1O)C1(O)c2ccccc2-c2ccccc21 | u | n | u | n | n | u
Cc1ccc(-c2nc3ccccc3s2)cc1S(=O)(=O)N1CCCC1 | u | n | 10µM | n | n | n
CCOC(=O)C1(Cc2cccc(Cl)c2)CCCN(C(=O)c2ccoc2C)C1 (stereo not given) | u | n | n | n | n | 16µM
COc1cccc(NS(=O)(=O)c2ccc3c(c2)CCCN3C(C)=O)c1 | u | n | n | n | 20.6µM | u
COc1ccc(-c2nc3ccccc3s2)cc1NC(=O)c1ccc(C#N)cc1F | x | x | x | n | n | x
SMILES | MCF10A rerep | HT1080NT lethal | HT1080 IDH1KD tx | KB-3-1 tox | KB-V1 MDR tox | SW480 rereplic
COc1ccccc1CNC(=O)c1ccc2c(c1)N(Cc1c(F)cccc1Cl)C(=O)CS2 | x | x | x | n | n | x
O=C(NCC(c1ccco1)N1CCN(c2ccccc2)CC1)C(=O)NC1CC1 (stereo not given) | n | n | n | u | u | n
CCOc1cccc(C2C=C(c3ccc4c(c3)OCO4)NC(c3ccccc3Cl)N2)c1O (stereo not given) | x | x | x | n | n | x
COCCn1c(C)cc(/C=C(\C#N)C(=O)OC(C)C(=O)Nc2ccc(NC(C)=O)cc2)c1C (stereo not given) | u | n | n | n | n | 18µM
CCc1ccc(Nc2nnc(SC3CCOC3=O)s2)cc1 (stereo not given) | u | n | n | n | n | n
COc1cc(C2CC(c3ccccc3)=NN2c2ccccc2)ccc1OCC(=O)O (stereo not given) | 4.1µM | n | n | n | u | 16µM
COc1ccc(NC(=S)NCCCc2ccccc2)cc1 | n | n | n | n | n | 18µM
CC(C)=NOc1nc(N(C)C)nc(N(C)C)n1 | u | n | n | n | n | n
COC(=O)c1sc(N2C(=O)C(O)=C(C(=O)c3ccc(C)o3)C2c2ccco2)nc1C (stereo not given) | n | n | n | n | u | n
Cc1cc(/C=C(\C#N)C(=O)N2CCCCC2)cc(C)c1O | u | 16.4µM | 18.4µM | 16.4µM | u | u
FC(F)(F)c1ccc(CN2C[C@@H]3C(c4ccc(Cl)nc4)C4(c5cccnc5)CC3(C4)[C@H]2c2ccccc2)cc1 (stereo not given in full) | n | u | u | 14.6µM | u | n
CC1CCc2c(sc3[nH]c(=S)n(C)c(=O)c23)C1 (stereo not given) | n | n | n | n | n | 10µM
COc1ccccc1NS(=O)(=O)c1cccc(C(=O)N2CCN(C(=O)c3ccco3)CC2)c1 | n | n | n | n | n | n
CC(C)Oc1ccc(CNC(=O)C2CCN(Cc3cc4ccccc4n3Cc3ccccc3)CC2)cc1 | x | x | x | u | n | x
C=CCNC(=S)N/N=C/c1ccc(OCc2ccccc2Cl)cc1 | u | 3.2µM | 3.2µM | n | n | 7.3µM
CCN(CC)c1nc(N)c2c(N)nc3c(c2c1C#N)CC(c1ccccc1)O3 (stereo not given) | 21µM | n | u | n | 21µM | u
COc1ccc2c(c1)cc1c(=O)n(CC(=O)NCc3ccco3)nc(C)n12 | x | x | x | n | n | x
COc1cc(Cl)c(C)cc1NC(=O)CSc1nnc(-c2ccccn2)n1Cc1ccco1 | n | n | n | n | 2.31µM | n
O=C(Nc1c(Cl)cc([N+](=O)[O-])cc1Cl)c1cc(Cl)cc(Cl)c1O | x | x | x | 18.4µM | u | x
CCCCn1c(N)c(N(CCC(C)C)C(=O)c2c(CC)noc2C)c(=O)[nH]c1=O | x | n | n | n | n | x
CCCCc1cc(=O)oc2cc(C)cc(OCC(=O)NCc3ccccn3)c12 | n | n | n | u | n | n
O=C(Cn1cnc2c(oc3ccccc32)c1=O)N1CCCc2ccccc21 | n | n | n | n | 4.1µM | n
NC(=O)C1CCN(C(=O)COc2ccc(S(=O)(=O)NC3CCCC3)cc2)CC1 | n | n | n | u | u | n
Cc1cc(C)cc(N2CC(O)=C(c3nc4ccccc4c(=O)[nH]3)C2=N)c1 | u | n | n | 15µM | u | u
